Calls of active or inactive are those of the source. The calls were made as follows: active = hit-call score of the fitted dose curve at least 0.9, where 1 is the maximum; inactive = score below 0.9.
Tests used:
Conditions in all cases: mRNA level, 48 h; actives raise or lower the signal
[1] = read-out: ATP-citrate lyase (ACLY), ACLY (gene 47); assay: LTEA_HepaRG_ACLY: Life Technologies and Expression Analysis (LTEA) Assay for ATP-citrate lyase (ACLY) using HepaRG (AID 2283466)
In short: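 qRT-PCR readout of ACLY transcript after 48 h chemical treatment of HepaRG cells; expression normalized to three housekeeping genes. Eight-point half-log series, highest 100 uM, 0.5% DMSO vehicle. Gain or loss fitted against DMSO baseline.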

[2] = read-out: Peroxisomal acyl-coenzyme A oxidase 1 (ACOX1) gene, ACOX1 (gene 51); assay: LTEA_HepaRG_ACOX1: Life Technologies and Expression Analysis (LTEA) Assay for Peroxisomal acyl-coenzyme A oxidase 1 (ACOX1) gene using HepaRG (AID 2283467)
In short: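 HepaRG, 48 h chemical exposure, 8-pt half-log series from 100 uM top, 0.5% DMSO vehicle, duplicates. Readout: ACOX1 mRNA by Fluidigm qRT-PCR, housekeeping-normalized; bidirectional fit vs DMSO baseline.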

[3] = read-out: Alkaline Phosphatase, Placental (ALPP) gene, ALPP (gene 250); assay: LTEA_HepaRG_ALPP: Life Technologies and Expression Analysis (LTEA) Assay for Alkaline Phosphatase, Placental (ALPP) gene using HepaRG (AID 2283468);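 as to AC50: differentiated human HepaRG liver cells in serum-free induction medium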
In short: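 Expression of ALPP was quantified by qRT-PCR against three housekeeping genes in human HepaRG cultures treated for 48 h with an eight-point concentration series up to 100 uM. Activity in either direction was fitted relative to 0.5% DMSO.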

[4] = read-out: Bcl-2 (BAD) gene, BAD (gene 572); assay: LTEA_HepaRG_BAD: Life Technologies and Expression Analysis (LTEA) Assay for Bcl-2 (BAD) gene using HepaRG (AID 2283469)
In short: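 HepaRG, 48 h exposure, 8-pt half-log curve from 100 uM in 0.5% DMSO, duplicates. Readout: TaqMan qRT-PCR for BAD mRNA, housekeeping-normalised (ACTB/GAPDH/POLR2A); gain or loss fitted against DMSO baseline.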

[5] = read-out: Bcl-2 (BAX) gene, BAX (gene 581); assay: LTEA_HepaRG_BAX: Life Technologies and Expression Analysis (LTEA) Assay for Bcl-2 (BAX) gene using HepaRG (AID 2283470)
In short: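 Human HepaRG cells treated in duplicate for 48 h across eight concentrations (max 100 uM, 0.5% DMSO); BAX expression measured by qRT-PCR.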

[6] = read-out: adenosine kinase (ADK) gene, ADK (gene 132); assay: LTEA_HepaRG_ADK: Life Technologies and Expression Analysis (LTEA) Assay for adenosine kinase (ADK) gene using HepaRG (AID 2283471)
In short: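 Read-out is ADK transcript level measured by qRT-PCR and normalised to three housekeeping genes. Cells are human HepaRG, dosed for 48 h at up to 100 uM in 0.5% DMSO. Gain or loss of signal is fitted against DMSO controls.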

[7] = read-out: Alpha-fetoprotein (AFP) gene, AFP (gene 174); assay: LTEA_HepaRG_AFP: Life Technologies and Expression Analysis (LTEA) Assay for Alpha-fetoprotein (AFP) gene using HepaRG (AID 2283472)
In short: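 Measures AFP mRNA change in HepaRG after 48 h chemical exposure (8 half-log concentrations, highest 100 uM, 0.5% DMSO). Fold change relative to DMSO, fitted in both directions.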

BCL2L11 (gene 10018) = assay: LTEA_HepaRG_BCL2L11: Life Technologies and Expression Analysis (LTEA) Assay for Bcl-2 (BCL2L11) gene using HepaRG (AID 2283473)
In short: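 Cells were plated, cultured 48 h, switched to serum-free induction medium, then dosed in duplicate for 48 h at eight half-log concentrations up to 100 uM. Lysates underwent RNA isolation and TaqMan qRT-PCR; gain or loss versus DMSO was fitted.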

[8] = read-out: Apolipoprotein A-V (APOA5) gene, APOA5 (gene 116519); assay: LTEA_HepaRG_APOA5: Life Technologies and Expression Analysis (LTEA) Assay for Apolipoprotein A-V (APOA5) gene using HepaRG (AID 2283474)
In short: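 Human liver HepaRG cells are treated 48 h with test chemicals (100 uM top, half-log dilutions, 0.5% DMSO). APOA5 mRNA induction or loss is measured by qRT-PCR relative to vehicle.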

[9] = read-out: Apoptosis regulator Bcl-2 (Homo sapiens) (UniProt P10415); assay: LTEA_HepaRG_BCL2: Life Technologies and Expression Analysis (LTEA) Assay for Bcl-2 gene using HepaRG (AID 2283475)
In short: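 Each chemical was tested in duplicate on HepaRG cultures held in serum-free induction medium for 48 h, highest concentration 100 uM with half-log dilutions. Transcript levels came from multiplexed qRT-PCR, normalised to housekeeping genes; activity was scored in either direction relative to DMSO.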

[10] = read-out: Bcl-2 (BID) gene, BID (gene 637); assay: LTEA_HepaRG_BID: Life Technologies and Expression Analysis (LTEA) Assay for Bcl-2 (BID) gene using HepaRG (AID 2283476)
In short: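 Assay used HepaRG hepatic cells treated 48 h in serum-free medium with half-log dilutions from 100 uM. Endpoint: BID mRNA, qRT-PCR, normalized to ACTB/GAPDH/POLR2A.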

Caspase-3 (Homo sapiens) = Caspase-3 (Homo sapiens) (UniProt P42574); assay: LTEA_HepaRG_CASP3: Life Technologies and Expression Analysis (LTEA) Assay for cysteine-aspartic acid protease (CASP3) using HepaRG (AID 2283477)
Chain of Caspase-3 (Homo sapiens) (P42574 whole entry, looked up): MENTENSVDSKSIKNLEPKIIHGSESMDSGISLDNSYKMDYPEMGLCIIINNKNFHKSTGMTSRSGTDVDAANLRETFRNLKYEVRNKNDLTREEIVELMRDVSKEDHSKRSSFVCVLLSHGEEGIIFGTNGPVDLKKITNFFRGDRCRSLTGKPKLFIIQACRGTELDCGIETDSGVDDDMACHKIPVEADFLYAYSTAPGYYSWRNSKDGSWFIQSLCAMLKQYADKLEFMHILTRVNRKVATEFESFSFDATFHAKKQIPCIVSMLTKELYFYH
In short: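 In HepaRG liver cells dosed for 48 h at up to 100 uM (eight-point, duplicate), CASP3 expression changes are scored by qRT-PCR. Activity is fitted in both directions with 0.5% DMSO as baseline.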

[11] = read-out: Cytochrome P450 (CYP24A1), CYP24A1 (gene 1591); assay: LTEA_HepaRG_CYP24A1: Life Technologies and Expression Analysis (LTEA) Assay for Cytochrome P450 (CYP24A1) using HepaRG (AID 2283478)
In short: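 Human liver HepaRG cultures receive each chemical for 48 h across an eight-point half-log series topping at 100 uM in 0.5% DMSO. Induction or suppression of CYP24A1 mRNA is scored relative to vehicle after housekeeping-gene normalization.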

[12] = read-out: Cytochrome P450 (CYP1A2), CYP1A2 (gene 1544); assay: LTEA_HepaRG_CYP1A2: Life Technologies and Expression Analysis (LTEA) Assay for Cytochrome P450 (CYP1A2) using HepaRG (AID 2283479)
In short: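 Assesses CYP1A2 mRNA in human HepaRG liver cells after 48 h chemical exposure at up to 100 uM. Values come from qRT-PCR with bidirectional curve fitting relative to DMSO.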

[13] = read-out: cysteine-aspartic acid protease (CASP8), CASP8 (gene 841); assay: LTEA_HepaRG_CASP8: Life Technologies and Expression Analysis (LTEA) Assay for cysteine-aspartic acid protease (CASP8) using HepaRG (AID 2283480)
In short: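 qRT-PCR readout of CASP8 mRNA, normalized to three housekeeping genes, after 48 h chemical exposure of HepaRG cells; 8-point half-log series, top 100 uM, 0.5% DMSO vehicle. Bidirectional curve fitting against DMSO baseline.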

[14] = read-out: Cytochrome P450 (CYP2B6), CYP2B6 (gene 1555); assay: LTEA_HepaRG_CYP2B6: Life Technologies and Expression Analysis (LTEA) Assay for Cytochrome P450 (CYP2B6) using HepaRG (AID 2283481)
In short: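 Using 48 h treatment of HepaRG cells in serum-free induction medium, concentrations spanned half-log steps from 100 uM in 0.5% DMSO vehicle. CYP2B6 mRNA induction or loss is scored by qRT-PCR against DMSO.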

[15] = read-out: Cytochrome P450 2C19 (Homo sapiens) (UniProt P33261); assay: LTEA_HepaRG_CYP2C19: Life Technologies and Expression Analysis (LTEA) Assay for CYP2C19 using HepaRG (AID 2283482)
In short: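 Human HepaRG liver cells received test chemicals for 48 h (highest 100 uM, half-log dilutions in 0.5% DMSO). CYP2C19 mRNA induction or loss is read by multiplexed qRT-PCR and fitted in both directions versus vehicle.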

CYP2C8 (gene 1558) = assay: LTEA_HepaRG_CYP2C8: Life Technologies and Expression Analysis (LTEA) Assay for CYP2C8 using HepaRG (AID 2283483)
In short: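 HepaRG (human liver line), 48 h chemical exposure, 8-pt half-log series from 100 uM, 0.5% DMSO vehicle. Readout: CYP2C8 transcript by qRT-PCR, housekeeping-normalized. Bidirectional fit vs DMSO baseline.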

CYP2C9 (gene 1559) = assay: LTEA_HepaRG_CYP2C9: Life Technologies and Expression Analysis (LTEA) Assay for CYP2C9 using HepaRG (AID 2283484)
In short: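 HepaRG, 48 h dosing, 8-pt half-log series, top 100 uM, 0.5% DMSO vehicle. Read-out: CYP2C9 transcript by TaqMan qRT-PCR, housekeeping-normalized (ACTB/GAPDH/POLR2A). Gain or loss fitted vs DMSO baseline.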

CYP2E1 (gene 1571) = assay: LTEA_HepaRG_CYP2E1: Life Technologies and Expression Analysis (LTEA) Assay for CYP2E1 using HepaRG (AID 2283485)
In short: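 Assay uses 48 h exposure of HepaRG hepatic cells, eight concentrations to 100 uM. Expression of CYP2E1 is quantified by TaqMan qRT-PCR with ACTB, GAPDH and POLR2A normalization; curves fitted in both directions relative to vehicle.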

Measured: AC50

Chain of Cytochrome P450 2C19 (Homo sapiens) (P33261 whole entry, looked up): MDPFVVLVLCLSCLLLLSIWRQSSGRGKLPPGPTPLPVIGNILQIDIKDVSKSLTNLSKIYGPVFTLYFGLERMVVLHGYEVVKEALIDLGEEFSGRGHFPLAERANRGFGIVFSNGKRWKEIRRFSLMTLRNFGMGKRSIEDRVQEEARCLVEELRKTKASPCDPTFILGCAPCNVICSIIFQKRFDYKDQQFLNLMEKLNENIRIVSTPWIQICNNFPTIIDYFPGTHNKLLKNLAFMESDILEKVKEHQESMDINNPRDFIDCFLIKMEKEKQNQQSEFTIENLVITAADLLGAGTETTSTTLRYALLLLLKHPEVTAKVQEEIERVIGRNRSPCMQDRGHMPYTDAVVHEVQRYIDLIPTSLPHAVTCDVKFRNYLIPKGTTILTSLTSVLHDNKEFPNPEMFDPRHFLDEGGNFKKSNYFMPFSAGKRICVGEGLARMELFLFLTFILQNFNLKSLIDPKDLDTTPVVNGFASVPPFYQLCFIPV
Chain of Apoptosis regulator Bcl-2 (Homo sapiens) (P10415 whole entry, looked up): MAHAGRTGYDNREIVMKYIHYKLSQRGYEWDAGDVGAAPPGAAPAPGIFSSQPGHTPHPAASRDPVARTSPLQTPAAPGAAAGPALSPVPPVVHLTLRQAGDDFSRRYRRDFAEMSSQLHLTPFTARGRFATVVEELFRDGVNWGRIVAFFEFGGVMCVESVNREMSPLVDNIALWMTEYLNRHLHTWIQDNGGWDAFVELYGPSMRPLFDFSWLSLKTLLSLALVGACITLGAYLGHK

NS(=O)(=O)C(F)(F)C(F)(F)C(F)(F)C(F)(F)C(F)(F)C(F)(F)C(F)(F)C(F)(F)F
inactive: [3] | [5] | [10] | [11]
active: [1] 16.4 µM | [2] 14.9 µM | [4] 17.6 µM | [6] 4.81 µM | [7] 11.4 µM | BCL2L11 (gene 10018) 4.05 µM | [8] 10 µM | [9] 2.79 µM | Caspase-3 (Homo sapiens) 3.73 µM | [12] 5 µM | [13] 12.9 µM | [14] 9.56 µM | [15] 9.68 µM | CYP2C8 (gene 1558) 11.1 µM | CYP2C9 (gene 1559) 12.7 µM | CYP2E1 (gene 1571) 6.73 µM

CCNc1nc(NC(C)C)nc(SC)n1
active: [3] 17.9 µM | [7] 50 µM | [14] 1.11 µM | [15] 2.45 µM | CYP2E1 (gene 1571) 29.1 µM
inactive: all other assays above

CN(C)c1nc(=O)n(C2CCCCC2)c(=O)n1C
active: [3] 12.5 µM | [14] 33.6 µM
inactive: all other assays above

O=S(=O)(O)C(F)(F)C(F)(F)C(F)(F)C(F)(F)F
active: [14] 52.5 µM
inactive: all other assays above

CC(c1ccc(O)cc1)(c1ccc(O)cc1)c1ccc(O)cc1
active: [1] 61.6 µM | [2] 70.5 µM | [3] 0.895 µM | [6] 75.7 µM | BCL2L11 (gene 10018) 82.2 µM | [10] 3.86 µM | Caspase-3 (Homo sapiens) 87.5 µM | [12] 21.8 µM | [14] 31.3 µM | [15] 29 µM | CYP2C9 (gene 1559) 50 µM | CYP2E1 (gene 1571) 80.5 µM
inactive: [4] | [5] | [7] | [8] | [9] | [11] | [13]

O=C(N[C@H]1CN2CCC1CC2)c1cc2ccoc2cn1
active: [12] 50 µM | [14] 50 µM
inactive: all other assays above

CCCCCCCCOC(=O)c1ccccc1C(=O)OCCCCCCCC
active: [14] 16.3 µM
inactive: all other assays above

CN(C)CCO
inactive: all assays above

Nc1ccc(-c2ccc(N)cc2)cc1
active: [14] 50 µM | CYP2E1 (gene 1571) 12.3 µM
inactive: all other assays above

Cc1cccc([N+](=O)[O-])c1
active: [14] 8.74 µM
not listed: CYP2C8 (gene 1558)
inactive: all other assays above

ClC1=C(Cl)[C@]2(Cl)[C@@H]3[C@@H]4C[C@@H]([C@H]5O[C@@H]45)[C@@H]3[C@@]1(Cl)C2(Cl)Cl
active: [1] 0.033 µM | [2] 0.0311 µM | [6] 0.0386 µM | [7] 0.0145 µM | [9] 50 µM | Caspase-3 (Homo sapiens) 0.0261 µM | [14] 1.58 µM | [15] 12.3 µM | CYP2E1 (gene 1571) 22.4 µM
not listed: CYP2C8 (gene 1558)
inactive: all other assays above

CCC(=O)O[C@H]1CC[C@H]2[C@@H]3CCC4=CC(=O)CC[C@]4(C)[C@H]3CC[C@]12C
active: [14] 50 µM | [15] 3.23 µM | CYP2E1 (gene 1571) 3.12 µM
not listed: CYP2C8 (gene 1558)
inactive: all other assays above
